Reference: the supplement of paper PMC10105736

Columns and labels:
Experiment in all cases: MAPPIT interaction score (arbitrary units); higher = stronger binary interaction signal, active = hit call of the paper;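 active = MAPPIT score above the 99th percentile of random reference set scores in the same batch; inactive = at or below it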
ATPCL = conditions: MAPPIT configuration: N-N
Experimental: (§1)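 MAPPIT in HEK293T cells: Drosophila bait and prey ORFs (from the FlyBi ORF collection) were co-transfected in quadruplicate, with two wells stimulated by erythropoietin. Interaction-dependent JAK-STAT activation was read out with a STAT-responsive firefly luciferase reporter. Positive calls use the 99th percentile of random reference set (RRS) scores within each batch […]. Batches Dvs01 and Dvs02 used the N-N configuration and Dvs04 the N-C configuration. Pairs come from FlyBi screens, CuraGen, DPiM, Finley Y2H, Lit-BM-16, Lit-BS-16 and RRS.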

Cka = conditions: MAPPIT configuration: N-N; pair source set: Curagen_low_conf
Experimental: as §1

CycK = conditions: MAPPIT configuration: N-N; pair source set: Finley_Y2H
Experimental: as §1

Dsp1 = conditions: pair source set: RRS
Experimental: as §1

Fkbp12 = conditions: MAPPIT configuration: N-N; pair source set: Lit-BS-16
Experimental: as §1

dod = conditions: MAPPIT configuration: N-N; pair source set: screen_1
Experimental: as §1

eIF4E3 = conditions: MAPPIT configuration: N-N; pair source set: Curagen_high_conf
Experimental: as §1

7B2 = conditions: MAPPIT configuration: N-N; pair source set: Finley_Y2H
Experimental: as §1

CG10591 = conditions: MAPPIT configuration: N-N; pair source set: Curagen_low_conf
Experimental: as §1

CSN7 = conditions: MAPPIT configuration: N-N; pair source set: Lit-BM-16
Experimental: as §1

PICK1 = conditions: MAPPIT configuration: N-N; pair source set: screen_1
Experimental: as §1

14-3-3epsilon = conditions: pair source set: Lit-BM-16
Experimental: as §1

hpo = conditions: MAPPIT configuration: N-N; pair source set: Lit-BM-16
Experimental: as §1

sd = conditions: MAPPIT configuration: N-C; pair source set: Lit-BM-16
Experimental: as §1

128up = conditions: MAPPIT configuration: N-N; pair source set: DPIM
Experimental: as §1

Measured: MAPPIT interaction score
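Also: HEK293T cells with Epo stimulation, STAT-responsive firefly luciferase reporter, fold induction versus unstimulated cells divided by the larger fold induction of two negative controls lacking either bait or prey.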

B1: PAN3 (protein)
chain: MCSTYGLLSFEFSDTAAMDPIFFSPTNGIPSESKLATYMNRQNVATPSGYGLNNGFSLLNLDSPLNKKSQVTPQSPEFIPTRLGSTPNFYAPYHNAPMQLSNGLNGVNGLTAAAAAAAAAAAAAAAAVPSSTSSASSASVTISKTANGGASMLALQKTASIASVTIAQQQPQHPQKQQQHPPSVGGGAVSAASAPIAISGAPPNPAAAPFVSSMSAQTPLKGRGAMMRQESPTAAMISGAGPGEKSPPHGMTPHGASPIPSALPTSVHQENVGGTIYFYPTANAQNSQPVVNSMVVDGTHPALHGVSAVAPMSAGVPAAMMYTGHVYPGPSSNVVTMQPKTLLESAFFMPDEMRAEVLARNEISNLIMDAAEAAQHALPLEVENYHALYPLEPPAQPLHAKLTFPATTYRATHNTTGYKYCLRRIHGFRLQSTKCMTLVEMWKKLQHTNVVQLREVFTTKAFGDNSLVLVYDYHPGSQTLLAKYFTPAPETNGYTDPFQGEARPFSHKSNMQRTSNGPLLPEATIWSIIMQLTAGLKAIHHAGLACKVLDPTKIIVTGKRVRFSSCCISDITQFDPNASNPLALVNMHQQDDLTALGRLVLALACRCLQSVQRDNVQSSIDMVTRNYSTDLRNFIVYLFTTNNRRSVTDLMPMIGARFYTQLDALQSKIDMQEDELAKEMENGRLYRILVKLNSINERPDFNLDCTWSETGDRYMLKLFRDYLFHSVTEDGRPWLDHAHIVQCLNKLDAGSIERVQLMSRDEQSVLIVSYAELKNCLENAFSELMSSAAN
active: CycK 3.73 | dod 2.85 | eIF4E3 2.53
inactive: ATPCL; pair source set: Curagen_high_conf 0.129 | ATPCL; pair source set: Lit-BS-16 0.112 | Cka -0.663 | Dsp1; MAPPIT configuration: N-C 0.178 | Dsp1; MAPPIT configuration: N-N -0.667 | Fkbp12 1.71

B2: CSN4 (protein)
chain: MAANYGISTAALRSQLMGLINFTGTHKDQADKYRQLLKTVLTNTGQELIDGLRLFVEAIVNEHVSLVISRQILNDVGSELSKLPDDLSKMLSHFTLEKVNPRVISFEEQVAGIRFHLANIYERNQQWRDAATVLVGIPLETGQKQYSVECKLGTYLKIARLYLEDNDSVQAELFINRASLLQAETNSEELQVLYKVCYARVLDYRRKFIEAAQRYNELSYRKIVDQGERMTALKKALICTVLASAGQQRSRMLATLFKDERCQHLPAYGILEKMYLERIIRRSELQEFEALLQDHQKAATSDGSSILDRAVFEHNLLSASKLYNNITFEELGALLDIPAVKAEKIASQMITEGRMNGHIDQISAIVHFENRELLPQWDRQIQSLCYQVNSIIEKISVAEPDWMDNLN
inactive: 7B2 -0.195 | CG10591 0.0604 | PICK1 2.03
active: CSN7 4.26

B3: yki (protein)
chain: MLTTMSASSNTNSLIEKEIDDEDMLSPIKSNNLVVRVNQDTDDNLQALFDSVLNPGDAKRPLQLPLRMRKLPNSFFTPPAPSHSRANSADSTYDAGSQSSINIGNKASIVQQPDGQSPIAAIPQLQIQPSPQHSRLAIHHSRARSSPASLQQNYNVRARSDAAAANNPNANPSSQQQPAGPTFPENSAQEFPSGAPASSAIDLDAMNTCMSQDIPMSMQTVHKKQRSYDVISPIQLNRQLGALPPGWEQAKTNDGQIYYLNHTTKSTQWEDPRIQYRQQQQILMAERIKQNDVLQTTKQTTTSTIANNLGPLPDGWEQAVTESGDLYFINHIDRTTSWNDPRMQSGLSVLDCPDNLVSSLQIEDNLCSNLFNDAQAIVNPPSSHKPDDLEWYKIN
inactive: 14-3-3epsilon; MAPPIT configuration: N-C 2.04 | 14-3-3epsilon; MAPPIT configuration: N-N 2.25 | hpo 0.208 | sd 0.32

B4: mod (protein)
chain: MAQKKAVTVKGKKATNGEEKPLAKRVTKSTKVQEEETVVPQSPSKKSRKQPVKEVPQFSEEDESDVEEQNDEQPGDDSDFETEEAAGLIDDEAEEDEEYNSDDEEDDDDDELEPGEVSKSEGADEVDESDDDEEAPVEKPVSKKSEKANSEKSEENRGIPKVKVGKIPLGTPKNQIVFVTNLPNEYLHKDLVALFAKFGRLSALQRFTNLNGNKSVLIAFDTSTGAEAVLQAKPKALTLGDNVLSVSQPRNKEENNERTVVVGLIGPNITKDDLKTFFEKVAPVEAVTISSNRLMPRAFVRLASVDDIPKALKLHSTELFSRFITVRRISQESISRTSELTLVVENVGKHESYSSDALEKIFKKFGDVEEIDVVCSKAVLAFVTFKQSDAATKALAQLDGKTVNKFEWKLHRFERSTSGRAILVTNLTSDATEADLRKVFNDSGEIESIIMLGQKAVVKFKDDEGFCKSFLANESIVNNAPIFIEPNSLLKHRLLKKRLAIGQTRAPRKFQKDTKPNFGKKPFNKRPAQENGGKSFVKRARF
inactive: 128up -0.0936
